High-throughput results deposited in PubChem by National Center for Advancing Translational Sciences (NCATS).
Sfp inh – qHTS Assay for Inhibitors of Bacillus subtilis Sfp phosphopantetheinyl transferase (PPTase). 4'-phosphopantetheinyl transferase ffp (Bacillus subtilis), Q9F4F7. Biochemical Sfp PPTase activity, qHTS. Potency, µM, for the others: largest response in the series, negative = inhibition, most hits filed as inhibitors. 310,000 compounds, 3.5% hits;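 further: the enzyme is Sfp with the accession as filed and its product quenches rhodamine fluorescence; 0% = enzyme reaction without inhibitor and -100% = no enzyme wells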
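Step 1, compound plus 15 nM Sfp-PPTase, 15 min, room temperature. Step 2, add rhodamine-CoA (5 uM) and BHQ-2-YbbR (12.5 uM). Step 3, read 525/598 nm fluorescence at 0 and 30 min.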
HP1b chromo inh – HTS for Inhibitors of HP1-beta Chromodomain Interactions with Methylated Histone Tails. Chromobox protein homolog 1 (Homo sapiens), P83916. AlphaScreen HP1-beta / biotin-H3K9me3 peptide binding. Potency, µM (doses to about 114 µM), without a hit: top-dose activity change, negative = inhibition, hits mostly inhibitors. 390,000 compounds, 0.56% hits. AID 540317, 2011; further: nearly all actives have a fitted effect of over 70% in size
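AlphaScreen: HP1-beta (50 nM) preformed 30 min with biotin-H3(1-18)K9me3 peptide (50 nM) in PBS pH 7.4, 0.01% Tween-20. Compound added for 30 min at RT, then streptavidin donor/nickel chelate acceptor beads (10 ug/mL) for 30 min.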
JMJD2A Tudor inh – qHTS Assay for Inhibitors of JMJD2A-Tudor Domain; AlphaScreen JMJD2A-Tudor / H3K4me3 peptide binding; Potency, µM (series often up to 114 µM), inactives show at the top dose activity change, negative = inhibition, most hits filed as inhibitors; 390,000 compounds, 4.4% hits; AID 504339, 2011; further: on the % scale 0 is the no-effect control and ±100 the full control effect; nearly all actives have a fitted effect of over 50% in size
BAZ2B inh – qHTS Assay for Inhibitors of BAZ2B; Bromodomain adjacent to zinc finger domain protein 2B (Homo sapiens), Q9UIF8; AlphaScreen BAZ2B-H3K14Ac peptide displacement; Potency, µM (doses to about 114 µM), for the others: top-dose activity change, negative = inhibition, hits mostly inhibitors; 360,000 compounds, 4.4% hits; AID 504333, 2011; further: on the % scale 0 is the no-effect control and ±100 the full control effect; nearly all actives have a fitted effect of over 60% in size
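Compounds, titrated to a top concentration of 110 uM, were incubated 30 min at room temperature with preformed BAZ2B/acetyl-K14 H3 peptide complex (50 nM each). Proximity signal was measured by AlphaScreen after 20 min with beads.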
TDP1 block – qHTS Assay for Inhibitors of Tyrosyl-DNA Phosphodiesterase (TDP1); recombinant TDP1, AlphaScreen DNA substrate cleavage; Potency, µM (highest dose often 130 µM), without a hit: at the highest dose activity change, negative = inhibition, most hits filed as inhibitors; 350,000 compounds, 0.28% hits; AID 485290, 2010; further: on the % scale 0 is the no-effect control and ±100 the full control effect; nearly all actives have a fitted effect of over 40% in size
Target sequence (Q9NUW8 whole entry, looked up): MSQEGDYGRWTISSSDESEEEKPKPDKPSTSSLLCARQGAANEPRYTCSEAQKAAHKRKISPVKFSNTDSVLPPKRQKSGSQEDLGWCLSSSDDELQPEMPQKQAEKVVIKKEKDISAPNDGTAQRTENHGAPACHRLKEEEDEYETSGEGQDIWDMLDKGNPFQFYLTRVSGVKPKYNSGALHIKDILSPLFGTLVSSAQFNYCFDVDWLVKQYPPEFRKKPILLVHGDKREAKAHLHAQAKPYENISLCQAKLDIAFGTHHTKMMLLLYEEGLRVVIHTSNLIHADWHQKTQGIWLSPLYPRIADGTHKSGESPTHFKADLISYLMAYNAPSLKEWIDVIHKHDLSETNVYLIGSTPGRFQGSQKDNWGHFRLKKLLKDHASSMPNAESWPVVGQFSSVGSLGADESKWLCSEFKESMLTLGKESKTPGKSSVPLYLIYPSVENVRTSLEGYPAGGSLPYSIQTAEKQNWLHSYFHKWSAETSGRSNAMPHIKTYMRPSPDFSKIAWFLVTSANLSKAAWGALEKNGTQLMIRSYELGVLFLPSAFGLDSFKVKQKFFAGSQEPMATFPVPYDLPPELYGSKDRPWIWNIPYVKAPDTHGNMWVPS
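Signal: AlphaScreen proximity between streptavidin donor and anti-FITC acceptor beads on intact substrate. Reaction: Tdp1 1 nM, substrate 15 nM final, 5 min RT after 15 min compound preincubation.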
G9a inh – qHTS Assay for Inhibitors of Histone Lysine Methyltransferase G9a. Histone-lysine N-methyltransferase EHMT2 (Homo sapiens), Q96KQ7. 350,000 compounds, 8.8% hits. Potency, µM (titrated, usually from 102 µM), for inactives: top-dose activity, negative = inhibition, actives largely listed as inhibitors. G9a H3K9 monomethylation, AlphaScreen, 2 h; further: on the % scale 0 is the no-effect control and ±100 the full control effect; nearly all actives have a fitted effect of over 75% in size
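G9a (20 nM) was preincubated 15 min with compound, then reacted 2 h at room temperature with 500 nM biotin-H3K9 peptide and 20 µM SAM. Monomethyl-H3K9 detected by AlphaScreen using anti-H3K9me1 antibody.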
* = called active by the depositor; ? = inconclusive; . = not tested or not shown; [ ] = dose if it differs, or a comment. Rows were chosen to be rich in hits. Some 12% of all compounds tested hit in one or more screens of this group. The call rests on the fitted dose curve; in most records, active means well fitted curve in the direction sought with a large enough effect; inconclusive means small, poorly fitted or top-dose-only effect, or another doubt; inactive means no such curve, though single readings can be large; an effect the other way counts as inactive or inconclusive. Potency means the concentration at half of the fitted maximal effect.

SMILES | Sfp inh | HP1b chromo inh | JMJD2A Tudor inh | BAZ2B inh | TDP1 block | G9a inh
O=C(Nc1ccc(N2CCCCC2)cc1)c1ccccn1 | 1% | ? | ? | ? | 8% | 45µM*
COc1ccc(/C=C/C(=O)OCC(=O)Nc2c(C)cccc2C)cc1 | 11% | 32% | -13% | 1% | 6% | 26%
Clc1ccccc1-c1nc(/C=N/N2CCOCC2)c2ccccn12 | 89µM* | ? | ? | . | 5% | 28µM*
O=C(CC1Oc2ccc(Cl)cc2NC1=O)NC1CCCCCC1 (centres undefined) | -8% | 48% | -8% | 10% | 3% | 79µM*
COC(=O)C1=C(C(=O)OC)[C@@H]2N(C)c3ccc(OC)cc3[C@@]23C[C@@H](C(=O)OC)N(S(=O)(=O)c2ccc(C)cc2)C3=N1 | 6% | . | . | . | 8%[12.3 µM] | .
Cc1ccc(NC(=O)CC2Oc3ccccc3NC2=O)cc1C (centres undefined) | . | 47% | -15% | -15% | 3% | 6%[59 µM]
O=C(CCC(=O)c1cccs1)NCC(c1ccc(F)cc1)N1CCOCC1 (centres undefined) | . | 21% | -26% | 4% | 0% | 27%[12.7 µM]
O=S(=O)(c1cccc(-c2n[nH]c(=S)n2Cc2ccccc2)c1)N1CCOCC1 | -26% | 21% | 20µM* | -16% | . | .
CC(=NNC(=S)Nc1ccccc1Cl)c1ccccn1 | . | -32% | 56µM* | . | . | .
O=C(CSc1nc2ccccc2c(=O)n1-c1ccc(F)cc1)Nc1ccc(N2CCOCC2)cc1 | -15% | 25% | 0% | -4% | 7% | 45µM*
COc1ccc(C(N)=O)c(OCC(=O)Nc2cc(C)on2)c1 | . | 38% | 0% | 1% | 0% | 2%[12.7 µM]
COc1ccc(NC(=O)CN(C)C(=O)c2cccnc2Sc2ccc(C)c(C)c2)cc1 | . | 5% | -17% | 1% | 5%[0.505 µM] | -17%
CC(c1ccccc1)C1OCC(C[N+]2(C)CCCCC2)O1 (centres undefined) | 6% | ? | 56µM* | -19% | 5% | ?
O=C(NCCNC(=O)c1ccco1)c1ccco1 | 11% | 6% | -7% | -3% | -5% | 7%[59 µM]
CCc1noc(C)c1C(=O)NNC(=O)c1cc(OC)c(OC)c(OC)c1 | . | 29% | 1% | 3% | -5%[0.505 µM] | 6.3µM*
COC(=O)c1ccc(N=NNc2ccccc2)cc1 | ? | 6% | -25% | ? | 0% | 8.9µM*
COc1ccc(C(C)(C)C)cc1NC(=O)CCCN1C(=O)CN(C)C1=O | . | 26% | -1% | 13% | -10% | -46%
CN(C)c1ccc(C(CNC(=O)c2ccc(C(C)(C)C)cc2)N2CCCC2)cc1 (centres undefined) | . | ? | 45µM* | 28µM* | 9% | 16µM*
CC1(C)CC(=O)c2c(oc3c(Cl)cc(NS(=O)(=O)c4ccc(Cl)cc4)cc23)C1 | . | 25% | -14% | 1% | . | 6%[59 µM]
Cc1cc(NC(=O)c2ccc(Cn3nc(C)c(Br)c3C)o2)no1 | 10% | 0% | -14% | -1% | 7% | -10%[59 µM]
CN1CCCCc2c1nc1ccccc1c2N (tested in a mixture with another compound) | 10% | 35% | -7% | -5% | 4% | ?
CC(=O)Nc1cccc(NC(=O)CSc2nccn2C2CCCC2)c1 | . | 40% | -16% | -3% | 7% | -20%[59 µM]
O=C(O)COc1ccc(-c2nc(-c3ccccc3)c(-c3ccccc3)[nH]2)cc1 | 18% | -15% | -31% | -36% | 8% | ?
Cc1cccc(-n2c(=O)c3c4c(sc3n3cnnc23)CCCC4)c1 | . | 26% | -15% | -10% | . | -35%[59 µM]
CC(C)(C)C(=O)C(C(c1ccccc1)N1CCOCC1)N1CCOCC1 (centres undefined) | . | 4% | -6% | . | . | .
SMILES | Sfp inh | HP1b chromo inh | JMJD2A Tudor inh | BAZ2B inh | TDP1 block | G9a inh
CC(C)c1ccc(N2C(=O)C(Cl)=C(N3CCOCC3)C2=O)cc1 | 14% | 31% | -7% | -4% | 2% | 10%
C=CCn1c(C(CCCC)CC(O)COCC(C)C)n[nH]c1=S (centres undefined) | ? | 48% | 40µM* | -24% | 5% | 32µM*
CC(C)[C@H](NC(=O)C1CCN(S(=O)(=O)c2ccccc2)CC1)C(=O)NCc1ccc(F)cc1 | 9% | 53% | -20% | -8% | 1% | 12%
C#CCOCCOCCOCCNc1nc(N2CCN(C(=O)[C@H]([C@@H](C)CC)n3cc([C@@H](N)CO)nn3)CC2)nc(N2CCN(C(=O)[C@H](CCCCN)n3cc([C@@H](N)C(C)CC)nn3)CC2)n1 (some centres undefined) | -14% | 39% | 50µM* | 50µM* | 4% | 12%[12.7 µM]
CCOC(=O)c1ccc(NC(=O)N2CCN(c3ccccc3OC)CC2)cc1 | -1% | -6% | 79µM* | -28% | -1% | 0%
Cc1ccn2cc(CC(=O)O)nc2c1 | 56µM* | 71µM* | 40µM* | 56µM* | . | 20µM*
COc1ccc(/C=C2\Sc3ccc(C(=O)N4CCOCC4)cc3N(C)C2=O)cc1 | 4% | -5% | 56µM* | -32% | 11% | -23%
O=C(COC(=O)/C=C/c1ccc(Cl)cc1)NC1CCCCCC1 | . | 42% | 4% | ? | 1% | -1%[12.7 µM]
C#CCOCCOCCOCCNc1nc(N2CCN(C(=O)[C@H]([C@@H](C)CC)n3cc([C@@H](N)CC(C)C)nn3)CC2)nc(N2CCN(C(=O)[C@H](CCCCN)n3cc([C@@H](N)C(C)CC)nn3)CC2)n1 (some centres undefined) | 10% | 7% | 79µM* | 79µM* | 4% | -11%[12.7 µM]
COc1cccc(NC(=S)/C(=C(\[O-])c2ccc(OC(F)F)cc2)[n+]2ccccc2)c1 | 50µM* | 4% | -30% | -31% | 6% | 18µM*
CC(C)c1ccccc1NC(=O)C1C2C=CC(C2)C1C(=O)O (centres undefined) | ? | 51% | -9% | 10% | . | .
CC(C)OCCCNC(=O)Cc1ccc(Br)cc1 | 17% | 57% | -3% | -3% | 0% | 4%
O=C(NN=Cc1c(O)ccc2ccccc12)C1CC1 | . | 22% | -12% | . | . | .
COC(=O)c1cc(NC(=O)Cc2cccs2)cc(C(=O)OC)c1 | 16% | ? | 45µM* | 50µM* | . | ?
COc1ccc(N2CCN(C(=O)c3c(C)oc4ncnc(N5CCCCC5)c34)CC2)cc1 | . | 15% | -21% | 1%[57.1 µM] | 6% | -46%[59 µM]
CC1CN(c2oc(Cc3cccc4ccccc34)nc2C#N)CC(C)O1 (centres undefined) | -15% | -47% | ? | ? | 9% | 25µM*
